Experimental data: PubChem BioAssay (NCI)
About 83,000 compounds went through this panel and 20% of them were active in at least one assay; those are over-represented in the sample as a whole.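 A percent growth of 40 corresponds to 60% growth inhibition; 0 means no net growth; -100 means all cells died. Active threshold: below 10.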 Active and inactive are the calls of the source.

How the values were obtained:
Assay in all cases: NCI-60 one-dose screen, 48 h (100 = growth as untreated, 0 = no growth, -100 = all killed)
Conditions in all cases: 10 µM unless noted
SR leukemia = system: SR leukemia
RPMI-8226 leukemia = system: RPMI-8226 leukemia
OVCAR-8 ovarian = system: OVCAR-8 ovarian
OVCAR-5 ovarian = system: OVCAR-5 ovarian
OVCAR-4 ovarian = system: OVCAR-4 ovarian
IGROV1 ovarian = system: IGROV1 ovarian
OVCAR-3 ovarian = system: OVCAR-3 ovarian
HS 578T breast = system: HS 578T breast
NCI/ADR-RES ovarian = system: NCI/ADR-RES ovarian
T-47D breast = system: T-47D breast
BT-549 breast = system: BT-549 breast
MDA-MB-435 melanoma = system: MDA-MB-435 melanoma
SW-620 colon = system: SW-620 colon
MCF7 breast = system: MCF7 breast
HCT-116 colon = system: HCT-116 colon
HCC-2998 colon = system: HCC-2998 colon
KM12 colon = system: KM12 colon
SK-OV-3 ovarian = system: SK-OV-3 ovarian

Measured: growth

Cc1cn2c(/C=C3/C(=O)Nc4c3ccc3ccccc43)c(C(F)(F)F)nc2s1
inactive: RPMI-8226 leukemia 14.7% | OVCAR-8 ovarian 27.7% | OVCAR-5 ovarian 43.4% | OVCAR-4 ovarian 51.3% | IGROV1 ovarian 42.1% | HS 578T breast 16.5% | T-47D breast 28.1% | BT-549 breast 37.2% | SW-620 colon 18.2% | MCF7 breast 15.4% | HCT-116 colon 30.6% | HCC-2998 colon 46.6% | KM12 colon 15.3%
active: SR leukemia 8.46% | OVCAR-3 ovarian -1.83% | NCI/ADR-RES ovarian 5.22% | MDA-MB-435 melanoma -47.2%

O=C1C=C(O)C(=O)C(CC2=C(O)C(=O)C=C(O)C2=O)=C1O
inactive: SR leukemia 103% | RPMI-8226 leukemia 107% | OVCAR-8 ovarian 105% | OVCAR-5 ovarian 91% | OVCAR-4 ovarian 101% | IGROV1 ovarian 109% | OVCAR-3 ovarian 108% | HS 578T breast 99.4% | NCI/ADR-RES ovarian 99.6% | T-47D breast 104% | MDA-MB-435 melanoma 100% | SW-620 colon 97.8% | MCF7 breast 105% | HCT-116 colon 106% | HCC-2998 colon 97.2% | KM12 colon 104%

C#Cc1cccc(NC(=O)c2ccccc2NC(=O)CCl)c1
inactive: SR leukemia 62.1% [8.25 µM] | RPMI-8226 leukemia 99.5% [8.25 µM] | OVCAR-8 ovarian 60.6% [8.25 µM] | OVCAR-5 ovarian 118% [8.25 µM] | OVCAR-4 ovarian 82.3% [8.25 µM] | HS 578T breast 69.3% [8.25 µM] | NCI/ADR-RES ovarian 81.1% [8.25 µM] | T-47D breast 77.7% [8.25 µM] | BT-549 breast 61.6% [8.25 µM] | MDA-MB-435 melanoma 89.9% [8.25 µM] | SW-620 colon 79.5% [8.25 µM] | MCF7 breast 67.9% [8.25 µM] | HCC-2998 colon 99.2% [8.25 µM] | KM12 colon 99.7% [8.25 µM]
active: IGROV1 ovarian -26.1% [8.25 µM]

CC1C(/C=N/Nc2ccccc2)C(C#N)(C#N)C1(C#N)C#N (stereo not given)
inactive: SR leukemia 46.6% | RPMI-8226 leukemia 82% | OVCAR-8 ovarian 85.6% | OVCAR-5 ovarian 87.3% | OVCAR-4 ovarian 76.1% | SK-OV-3 ovarian 95.7% | HS 578T breast 87.2% | NCI/ADR-RES ovarian 65.1% | T-47D breast 79.3% | BT-549 breast 77.4% | MDA-MB-435 melanoma 62.5% | SW-620 colon 60.2% | MCF7 breast 82.4% | HCT-116 colon 67.3% | HCC-2998 colon 86% | KM12 colon 62.5%

CCOC(=O)c1sc2nc(-c3cccc(O)c3)nc(N3CCOCC3)c2c1C
active: T-47D breast 5.33%
inactive: SR leukemia 65% | RPMI-8226 leukemia 55.4% | OVCAR-8 ovarian 61.8% | OVCAR-5 ovarian 88.3% | OVCAR-4 ovarian 51.3% | OVCAR-3 ovarian 60.5% | HS 578T breast 15.5% | NCI/ADR-RES ovarian 59.6% | BT-549 breast 52.8% | MDA-MB-435 melanoma 63.5% | SW-620 colon 73.2% | MCF7 breast 55.5% | HCT-116 colon 68.1% | HCC-2998 colon 78.2% | KM12 colon 63.3%

COc1cc(-c2nn(C)nc2-c2cc3ccccc3s2)cc(OC)c1OC
active: NCI/ADR-RES ovarian 9.9% | MDA-MB-435 melanoma -41%
inactive: SR leukemia 21.6% | RPMI-8226 leukemia 20.7% | OVCAR-8 ovarian 28% | OVCAR-5 ovarian 57.2% | OVCAR-4 ovarian 57.1% | IGROV1 ovarian 39% | HS 578T breast 19.3% | T-47D breast 56.5% | BT-549 breast 18.8% | SW-620 colon 26.7% | MCF7 breast 17% | HCT-116 colon 15.9% | HCC-2998 colon 49.4% | KM12 colon 19.5%

COc1cc(C2CC(=O)c3ccccc3N2)cc(OC)c1OC (stereo not given)
inactive: SR leukemia 99.6% | RPMI-8226 leukemia 91.3% | OVCAR-8 ovarian 94.3% | OVCAR-5 ovarian 103% | OVCAR-4 ovarian 97.4% | IGROV1 ovarian 99% | OVCAR-3 ovarian 110% | HS 578T breast 99.1% | NCI/ADR-RES ovarian 101% | T-47D breast 92.6% | BT-549 breast 104% | MDA-MB-435 melanoma 105% | SW-620 colon 100% | MCF7 breast 96.8% | HCT-116 colon 104% | HCC-2998 colon 109% | KM12 colon 99.6%

FC(F)(F)c1ccc(-c2cn3nc(-c4c[nH]c5ccc(Br)cc45)sc3n2)cc1
inactive: SR leukemia 85.9% | RPMI-8226 leukemia 107% | OVCAR-8 ovarian 105% | OVCAR-5 ovarian 95.5% | OVCAR-4 ovarian 102% | SK-OV-3 ovarian 92.7% | HS 578T breast 89.1% | NCI/ADR-RES ovarian 96% | T-47D breast 67.6% | BT-549 breast 105% | MDA-MB-435 melanoma 100% | SW-620 colon 97.3% | HCC-2998 colon 95.6% | KM12 colon 87.3%

CC(=O)O[C@H]1C(=O)[C@@]2(C)[C@H]([C@H](OC(=O)c3ccccc3)[C@]3(O)C[C@H](OC(=O)[C@H](OC(=O)CCC(=O)OC4CCC(S/N=C(N)/N=C(\N)N(C)C)CC4)[C@@H](NC(=O)c4ccccc4)c4ccccc4)C(C)=C1C3(C)C)[C@]1(OC(C)=O)CO[C@@H]1C[C@@H]2O (stereo not given in full)
active: HS 578T breast -9.33% | MDA-MB-435 melanoma 5.75% | HCT-116 colon 6.14%
inactive: SR leukemia 11.3% | RPMI-8226 leukemia 14% | OVCAR-8 ovarian 21.8% | OVCAR-5 ovarian 39.5% | OVCAR-4 ovarian 40.3% | IGROV1 ovarian 43.1% | OVCAR-3 ovarian 10.2% | NCI/ADR-RES ovarian 44.5% | T-47D breast 46.7% | BT-549 breast 35.9% | SW-620 colon 41.7% | MCF7 breast 19.3% | KM12 colon 10.7%

CN(C)S(=O)(=O)c1cccc(-c2nc3sc4c(c3c(=O)[nH]2)CCCC4)c1
active: SR leukemia -48.6% | OVCAR-4 ovarian -56.4% | HS 578T breast -4.53% | T-47D breast -22.1% | HCT-116 colon -41.3% | HCC-2998 colon -50.5%
inactive: RPMI-8226 leukemia 23.9% | OVCAR-8 ovarian 13.4% | OVCAR-5 ovarian 23.3% | IGROV1 ovarian 32.1% | OVCAR-3 ovarian 19.5% | NCI/ADR-RES ovarian 29.5% | BT-549 breast 31.9% | MDA-MB-435 melanoma 43.9% | SW-620 colon 13.7% | MCF7 breast 53.4% | KM12 colon 43.9%

CN(C)CCCNc1c2ccccc2nc2ccccc12
inactive: SR leukemia 86.9% | RPMI-8226 leukemia 100% | OVCAR-8 ovarian 92% | OVCAR-5 ovarian 97.9% | OVCAR-4 ovarian 87.4% | SK-OV-3 ovarian 95.8% | OVCAR-3 ovarian 103% | HS 578T breast 75.7% | T-47D breast 68.5% | BT-549 breast 72.6% | MDA-MB-435 melanoma 96.1% | SW-620 colon 103% | MCF7 breast 92% | HCT-116 colon 99% | HCC-2998 colon 107% | KM12 colon 97.3%

COc1cccc(NC(=O)c2sc3nc(C)c(C(C)=O)cc3c2N)c1
active: MDA-MB-435 melanoma -41.1%
inactive: SR leukemia 19% | RPMI-8226 leukemia 52.2% | OVCAR-8 ovarian 63.5% | OVCAR-5 ovarian 112% | OVCAR-4 ovarian 63.7% | IGROV1 ovarian 59.7% | OVCAR-3 ovarian 17.8% | HS 578T breast 43.3% | NCI/ADR-RES ovarian 34.1% | T-47D breast 54% | BT-549 breast 53.7% | SW-620 colon 39.3% | MCF7 breast 30.1% | HCT-116 colon 37.8% | HCC-2998 colon 54.5% | KM12 colon 37.8%

CC(=O)c1cc2c(N)c(C(=O)Nc3cccc4ccccc34)sc2nc1C
active: OVCAR-3 ovarian -5.38% | MDA-MB-435 melanoma -34%
inactive: SR leukemia 12.7% | RPMI-8226 leukemia 10.2% | OVCAR-8 ovarian 21.5% | OVCAR-5 ovarian 64% | OVCAR-4 ovarian 59.6% | IGROV1 ovarian 34.7% | HS 578T breast 38.2% | NCI/ADR-RES ovarian 16.3% | T-47D breast 42.7% | BT-549 breast 46.5% | MCF7 breast 22.1% | HCT-116 colon 29.3% | HCC-2998 colon 37.1% | KM12 colon 22%

CCCc1cc(=O)n2c(C(=O)Nc3cccc(C(=O)OCC)c3)c(C(=O)Nc3ccc(F)cc3)sc2n1
inactive: SR leukemia 82.4% [30 µM] | RPMI-8226 leukemia 57% [30 µM] | OVCAR-5 ovarian 71.2% [30 µM] | HS 578T breast 14.3% [30 µM] | NCI/ADR-RES ovarian 47.3% [30 µM] | T-47D breast 53.9% [30 µM] | BT-549 breast 82.5% [30 µM] | MDA-MB-435 melanoma 73.4% [30 µM] | SW-620 colon 55.9% [30 µM] | MCF7 breast 57.4% [30 µM] | HCT-116 colon 17.7% [30 µM] | KM12 colon 82.9% [30 µM]
active: OVCAR-8 ovarian -19.2% [30 µM] | OVCAR-4 ovarian 9.71% [30 µM] | OVCAR-3 ovarian -4.26% [30 µM]

CC(C)(C)CC(C)(C)c1ccc(OCCOCC[N+](C)(C)Cc2ccccc2)cc1
active: SR leukemia -50.8% | RPMI-8226 leukemia -60.3% | OVCAR-8 ovarian -65.7% | OVCAR-4 ovarian -16% | IGROV1 ovarian -45.9% | OVCAR-3 ovarian -35% | T-47D breast -7.78% | MDA-MB-435 melanoma -81.1% | SW-620 colon -39.2% | MCF7 breast -80.4% | HCT-116 colon -27.9% | HCC-2998 colon -32.5% | KM12 colon -91.3%
inactive: OVCAR-5 ovarian 29.6% | HS 578T breast 26.1% | NCI/ADR-RES ovarian 112%

CCn1c(Cc2ccccc2Nc2c(Cl)cccc2Cl)nnc1SCC(=O)NN1C(=O)/C(=C/c2cc(OC)c(O)c(OC)c2)SC1=S
active: OVCAR-3 ovarian 7.37% | HS 578T breast 5.34% | MDA-MB-435 melanoma -46.5%
inactive: SR leukemia 21.4% | RPMI-8226 leukemia 47% | OVCAR-8 ovarian 60% | OVCAR-5 ovarian 55.5% | OVCAR-4 ovarian 74% | IGROV1 ovarian 42.9% | NCI/ADR-RES ovarian 88.6% | T-47D breast 24.4% | BT-549 breast 50% | SW-620 colon 21.2% | MCF7 breast 16.9% | HCT-116 colon 11.5% | HCC-2998 colon 56.9% | KM12 colon 18%

CCc1nc(N)nc(N)c1C#CC(C)c1ccc(-c2ccncc2)cc1Cl (stereo not given)
inactive: SR leukemia 14.7% | RPMI-8226 leukemia 15.1% | OVCAR-8 ovarian 20.8% | OVCAR-5 ovarian 57.6% | OVCAR-4 ovarian 30.9% | IGROV1 ovarian 18.2% | OVCAR-3 ovarian 19.1% | HS 578T breast 38.7% | NCI/ADR-RES ovarian 21.8% | T-47D breast 24% | BT-549 breast 23.3% | MDA-MB-435 melanoma 22.1% | SW-620 colon 20.8% | MCF7 breast 14.2% | HCT-116 colon 13.6% | HCC-2998 colon 25.4% | KM12 colon 12.7%

O=C1CC[C@H](c2ccc(O)c3c2C(=O)[C@@H]2O[C@@H]2C3=O)c2cccc(O)c21
active: SR leukemia 2.02% | RPMI-8226 leukemia -3.81% | OVCAR-3 ovarian -9.05% | T-47D breast -26.1% | SW-620 colon -41.3% | MCF7 breast -31.5% | HCT-116 colon 5.4%
inactive: OVCAR-8 ovarian 43.5% | OVCAR-5 ovarian 99.6% | OVCAR-4 ovarian 72.4% | IGROV1 ovarian 90% | HS 578T breast 98.4% | NCI/ADR-RES ovarian 90% | MDA-MB-435 melanoma 47.3% | HCC-2998 colon 101% | KM12 colon 85.1%
